Activity calls are given as the source filed them. Rule for the calls: active = hit-call score of the fitted dose curve at least 0.9, where 1 is the maximum; inactive = score below 0.9.

Read-out in this assay: Cytochrome P450 (CYP1A1), CYP1A1 (gene 1543)
Description: LTEA_HepaRG_CYP1A1: Life Technologies and Expression Analysis (LTEA) Assay for Cytochrome P450 (CYP1A1) using HepaRG (AID 2283454). As to conditions: mRNA level, 48 h; actives raise or lower the signal. How it is done:
LTEA_HepaRG is a cell based, multiplexed-readout assay that uses HepaRG, a human liver cell line, with measurements taken at 48 hours after chemical dosing on a 96-well plate.LTEA_HepaRG_CYP1A1 is one of 102 assay component(s) measured in the LTEA HepaRG cell culture assay. It is a marker of NR mediated metabolism.Data from the assay component LTEA_HepaRG_CYP1A1 was analyzed into 1 endpoint. This assay endpoint, LTEA_HepaRG_CYP1A1, was analyzed with bidirectional fitting relative to DMSO as the negative control and baseline of activity. Using a type of inducible reporter, measures of mRNA induction for gain or loss-of-signal activity can be used to understand regulation of transcription factor activity. To generalize the intended target to other relatable targets, this assay endpoint is annotated to the cyp intended target family, where the subfamily is xenobiotic metabolism.
A total of 1060 chemcials from the ToxCast library were tested in eight-point concentration-response experiments. Cell culture and cytotoxicity assays were conducted at Thermo Fisher Scientific's Custom Services facility (Madison, WI). A single lot of human HepaRG cells (Thermo Fisher Scientific, Frederick, MD) was used for the cell culture experiments. 96-well format collagen type I coated plates of human HepaRG cells were prepared using established methods. Briefly, cryopreserved HepaRG cells were thawed, plated at a density of approximately 100,000 cells/well in HepaRG Thaw, Plate, and General Purpose media (HPRG770, Thermo Fisher Scientific), and incubated for 48 hours. 0.5% DMSO was selected as vehicle control to balance the requisite need of DMSO in HepaRG cultures to maintain differentiation (for example, baseline metabolism, proportions of hepatocytes vs. cholangiocytes), while enabling further hepatic receptor pathway activation (for example, PXR and CAR) in response to chemical exposure. 48 hours after plating, the culture medium was replaced with HepaRG Serum-Free Incudtion Media. Cells were exposed to each test chemical in duplicate and maintained in CO2 incubators for another 48 hours. Chemical plates were thawed to room temperature and 200x concentrations of treatment groups were prepared. 8-point conentration-reponse curves were made with the highest exposure at 100 uM, followed by half-log dilutions, all in 0.5% DMSO. Each test plate contained variouse controls, induction positive controls (1mM phenobarbital), cytotoxicity positive controls ([…] aflatoxin B1), vehicle controls (0.5% DMSO), and total lysis controls (0.5% DMSO). Cell morphology images were taken using an Essen IncuCyte FLR automated microscope, with six 96-well plates imaged in about 24 minutes. Images were captured and exported and JPEG files. Spent culture media was transfered to black-well plates for the LDH assay, and remaining media was sorted at -80 C for later use. Cells were treated with RLT buffer and frozen until shipped for gene expression analysis. Total RNA was isolated from the cell suspension in 75 uL of Buffer RLT (Qiagen, Germantown, MD 20874) by Quintiles/Expression Analysis (Durham, NC) using a custom isolation procedure. Total RNA from each plate well was transferred to a preamplification plate. Fluidigm's 96.96 Dynamic ArrayTM (Fluidigm, Amsterdam, the Netherlands) technology was used for gene expression analyses by quantitative reverse transcription polymerase chain reaction (qRT-PCR, performed by Quintiles/Expression Analysis, Durham, NC)89. Standard TaqManTM Assays (Applied Biosystems/ThermoFisher Scientific, Foster City, CA) were used to assess the expression of 93 genes selected based on their selectivity and sensitivity to important hepatic receptors known to be modulated by environmental chemicals; importance in human hepatocyte functionality; and hepatotoxicity. […]
Turning to `O=P1(N(CCCl)CCCl)NCCCO1` (stereo not given), the AC50 (in general, the concentration giving half of the maximal activity seen) is 50 µM (active).

Take `CCNc1nc(Cl)nc(NC(C)(C)C)n1`: the AC50 is 22.7 µM (active).

In the case of `CC(Cl)(Cl)C(=O)O`, the call was inactive.

`CSC(C)(C)C=NO`: the result was inactive.

On to `ClC1=C(Cl)C2(Cl)C3C(Cl)C(Cl)CC3C1(Cl)C2(Cl)Cl` (stereo not given), for which the AC50 was 33.4 µM (active).

As for `CCC(C)(C)c1ccc(O)cc1`, the result was inactive.

Consider `Cc1ccc([N+](=O)[O-])cc1C`, for which the AC50 is 68.1 µM (active).

For `Nc1ccc2ccccc2c1`, the AC50 is 23.5 µM (active).

On to `CC(Cc1ccc(OCC(=O)O)cc1)NCC(O)c1csc(C(F)(F)F)n1` (stereo not given), for which the AC50 is 0.0496 µM (active).

As to `Nc1ccc(Cl)cc1`, the AC50 was 28 µM (active).

Turning to `O=C(O)C(Cl)Cl`, the compound was classed as inactive.

As for `CCOP(=S)(Oc1ccc([N+](=O)[O-])cc1)c1ccccc1` (stereo not given), the AC50 is 14.3 µM (active).

Turning to `c1ccc(OP(Oc2ccccc2)Oc2ccccc2)cc1`, the AC50 was 77.3 µM (active).

Take `CCOc1ccc(C(C)(C)COCc2cccc(Oc3ccccc3)c2)cc1`: the concentration at half-maximal activity (AC50) was 41 µM (active).

In the case of `O=C(O)C1C(C(=O)O)C2(Cl)C(Cl)=C(Cl)C1(Cl)C2(Cl)Cl` (stereo not given), the compound was called inactive.

Take `Nc1cc2c3c(c1)C(c1ccccc1)=N[C@@H](NC(=O)c1cccnc1)C(=O)N3CC2`: the AC50 is 31.8 µM (active).

For the compound `CC(C)(C)OOC(C)(C)C`, the outcome was inactive.

`CCCCc1ccccc1`: the AC50 was 75.6 µM (active).

Take `ClC(Cl)(Cl)c1ccccc1`: the result was inactive.

On to `Cc1ccc(N)cc1N`, for which the AC50 is 21.6 µM (active).

For `CN(C)C(=O)Cl`, the AC50 was 50 µM (active).

`c1ccc2c(c1)Nc1ccccc1S2`: the AC50 was 86.5 µM (active).

For the compound `O=P(Oc1ccccc1)(Oc1ccccc1)Oc1ccccc1`, the AC50 was 26 µM (active).

On to `c1nc[nH]n1`, for which the AC50 is 0.146 µM (active).

As for `CCOS(=O)(=O)OCC`, the outcome was inactive.

For `CCOP(=S)(OCC)SCSCC`, the AC50 was 66.7 µM (active).

Turning to `Cc1cccc(N)c1`, the AC50 was 50.2 µM (active).

For the compound `CCCCN(CCCC)N=O`, the call was inactive.

For `CCN(CC)c1ccccc1`, the AC50 is 50 µM (active).

For the compound `OCC1CO1` (stereo not given), the result was inactive.

Take `c1cc2c3c(cccc3c1)CC2`: the AC50 is 72.4 µM (active).

With `CCC1(c2ccccc2)C(=O)N=C(O)NC1=O` (stereo not given), the AC50 was 64.3 µM (active).

Regarding `CCCN(CCC)c1c([N+](=O)[O-])cc(C(C)C)cc1[N+](=O)[O-]`, the AC50 was 24.5 µM (active).

On to `[N-]=[N+]=[N-]`, for which the compound was classed as inactive.

For `ClC(Cl)c1ccccc1`, the AC50 is 50 µM (active).

In the case of `O=[N+]([O-])c1ccc(Cl)c(Cl)c1`, the AC50 is 5.16 µM (active).

For the compound `CCCCCCCc1ccc(O)cc1`, the result was inactive.

On to `O=[N+]([O-])c1ccccc1`, for which the AC50 is 50 µM (active).

For `COCCOCCO`, the outcome was inactive.

With `CCCCN(CCCC)SN(C)C(=O)Oc1cccc2c1OC(C)(C)C2`, the AC50 is 50 µM (active).

The record behind these values is PubChem BioAssay (EPA / NIEHS).
